Source: PubChem BioAssay (Tox21)
Inconclusive results are not listed. The source made the active and inactive calls. Unless noted, calls follow the shape of the dose curve; as a rule, active = well fitted curve in the direction sought with a large enough effect in the repeat runs; inconclusive = weak or mixed curves; inactive = no such curve, though single readings can be large; an effect the other way counts as inactive or inconclusive.

Experiments:
[1] = biological target: Thyrotropin receptor (Homo sapiens) (UniProt P16473); test: qHTS assay to identify small molecule agonists of the thyroid stimulating hormone receptor (TSHR) signaling pathway (AID 1224843; calls by dose curve; also: nearly all actives have a fitted effect of over 45% in size)
In short: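 A cell-based cAMP HTRF format was run in TSHR-transfected HEK293 cells, 800 per well. Treatment: 30 min, room temperature. Detection: 1 h with labelled cAMP and anti-cAMP cryptate. Concentration-response over 15 points, three replicates.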

[2] = qHTS assay to identify small molecule agonists of the hypoxia (HIF-1) signaling pathway - cell viability counter screen (AID 1224844; calls by dose curve; also: nearly all actives have a fitted effect of over 50% in size; also: potency is read from the fitted curve at half-maximal effect)
In short: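 Same wells as the HIF-1 reporter screen; ME-180 cells carrying HRE-bla, 17 hr treatment at 37C; CellTiter-Glo luminescence read after 30 min at room temperature.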

[3] = qHTS assay to identify small molecule agonists of H2AX (AID 1224845; active = well fitted activation curve with a large enough effect in the signal ratio in the repeat runs, not every such curve was filed as active; the % refers to the signal ratio; also: potency is read from the fitted curve at half-maximal effect)
In short: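 Phospho-H2AX Ser139 measured by HTRF (ex 320 nm; em 665 and 620 nm) after 24 hr antibody incubation. Compounds, 15 concentrations, 0.76% DMSO, were applied to CHO-K1 cells for 3hr at 37C before lysis.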

[4] = qHTS assay to identify small molecule agonists of the hypoxia (HIF-1) signaling pathway (AID 1224846; active = well fitted activation curve with a large enough effect in the signal ratio in the repeat runs, not every such curve was filed as active; the % refers to the signal ratio)
In short: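 In ME-180 cells bearing an HRE-bla construct, 17 h treatment with DMSO-dissolved compounds at 37C was followed by CCF4-AM loading to quantify reporter induction.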

[5] = qHTS assay to identify small molecule agonists of H2AX - cell viability counter screen (AID 1224847; calls by dose curve; also: nearly all actives have a fitted effect of over 30% in size; also: potency is read from the fitted curve at half-maximal effect)
In short: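 Compounds tested at 15 concentrations were incubated 3 hr at 37C with wild-type CHO-K1 cells; cellular ATP-based luminescence (CellTiter-Glo) indicated viability.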

[6] = qHTS RealTime-Glo MT Cell Viability Assay in HepG2 cells - 24 hour (AID 1224867); also: nearly all actives have a fitted effect of over 50% in size
In short: (§1)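 Cell number in HepG2 cultures estimated from NanoLuc luminescence generated by metabolic reduction of a prosubstrate by living cells. The homogeneous, nonlytic format allowed repeated reads at 0, 8, 16, 24, 32 and 40 h of compound exposure.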

[7] = qHTS RealTime-Glo MT Cell Viability Assay in HEK293 cells - 32 hour (AID 1224868); also: nearly all actives have a fitted effect of over 50% in size; also: potency is read from the fitted curve at half-maximal effect
In short: (§2)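 Homogeneous bioluminescent viability format in HEK293 cells (600 cells/well). Following 5 h at 37 C/5% CO2, 23 nL compound was pintooled; the signal was measured repeatedly during 40 h incubation.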

[8] = A CellTox Green Cytotoxicity Assay to monitor cytotoxicity in HEK293 cells - 0 hour (AID 1224869); also: nearly all actives have a fitted effect of over 50% in size
In short: (§3)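 Homogeneous no-lysis format: HEK293 cell suspension mixed with CellTox Green reagent, seeded, incubated 5 h at 37 C/5% CO2, then dosed by pintool with compound in DMSO.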

[9] = qHTS RealTime-Glo MT Cell Viability Assay in HepG2 cells - 40 hour (AID 1224870); also: nearly all actives have a fitted effect of over 50% in size
In short: (§4)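 Real-time viability: cells seeded at 600 per well together with NanoLuc and cell-permeant prosubstrate, compounds added after 5 h incubation. Luminescence tracked at 0, 8, 16, 24, 32 and 40 h of exposure.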

[10] = A CellTox Green Cytotoxicity Assay to monitor cytotoxicity in HEK293 cells - 40 hour (AID 1224871); also: nearly all actives have a fitted effect of over 45% in size; also: potency is read from the fitted curve at half-maximal effect
In short: as §3

[11] = qHTS RealTime-Glo MT Cell Viability Assay in HepG2 cells - 8 hour (AID 1224873); also: nearly all actives have a fitted effect of over 55% in size
In short: as §4

[12] = qHTS RealTime-Glo MT Cell Viability Assay in HEK293 cells - 40 hour (AID 1224874); details: RealTime-Glo luminescence; max response: active compounds read low; also: nearly all actives have a fitted effect of over 50% in size; also: potency is read from the fitted curve at half-maximal effect
In short: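 Measured as luminescence from the same continuously cultured HEK293 wells at successive time points (0, 8, 16, 24, 32, 40 h) after compound addition. Reagent present from seeding; dosing at 5 h; incubation 37 C.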

[13] = A CellTox Green Cytotoxicity Assay to monitor cytotoxicity in HepG2 cells - 16 hour (AID 1224876); also: nearly all actives have a fitted effect of over 45% in size
In short: (§5)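 Fluorescent DNA-binding dye, 600 HepG2 cells/well, 5 h preincubation then compound in DMSO; same plates read at 0–40 h, 37 C.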

[14] = qHTS RealTime-Glo MT Cell Viability Assay in HepG2 cells - 32 hour (AID 1224877); also: nearly all actives have a fitted effect of over 55% in size
In short: as §1

[15] = A CellTox Green Cytotoxicity Assay to monitor cytotoxicity in HepG2 cells - 40 hour (AID 1224879); also: nearly all actives have a fitted effect of over 40% in size; also: potency is read from the fitted curve at half-maximal effect
In short: as §5

[16] = qHTS RealTime-Glo MT Cell Viability Assay in HEK293 cells - 16 hour (AID 1224872)
In short: as §2

[17] = A CellTox Green Cytotoxicity Assay to monitor cytotoxicity in HEK293 cells - 24 hour (AID 1224875); also: nearly all actives have a fitted effect of over 45% in size
In short: as §3

[18] = A CellTox Green Cytotoxicity Assay to monitor cytotoxicity in HepG2 cells - 24 hour (AID 1224878); also: nearly all actives have a fitted effect of over 45% in size
In short: as §5

[19] = qHTS assay to identify small molecule antagonists of the estrogen related receptor (ERR) signaling pathway from Tox21 library (AID 1224848); also: nearly all actives have a fitted effect of over 50% in size; also: potency is read from the fitted curve at half-maximal effect
In short: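 ERR cell line, 2,000 cells/well. 6 h settle, then compound (DMSO) added; 18 h at 37 C; ONE-Glo luminescence after 30 min RT.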

[20] = qHTS assay to identify small molecule agonists of the estrogen related receptor (ERR) signaling pathway from Tox21 library (AID 1224849; calls by dose curve; also: nearly all actives have a fitted effect of over 15% in size); details: ERR reporter cell line, ONE-Glo luciferase, 18 h; at 92.4 µM (top of the series) unless noted
In short: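 Reporter cells (ERR, NTP source) treated with Tox21 10K compounds 18 h, 37 C. Readout: ONE-Glo luminescence, 30 min RT.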
% is scaled to controls: 0 for no effect and ±100 for the full control effect.

Sequence of Thyrotropin receptor (Homo sapiens) (P16473 whole entry, looked up): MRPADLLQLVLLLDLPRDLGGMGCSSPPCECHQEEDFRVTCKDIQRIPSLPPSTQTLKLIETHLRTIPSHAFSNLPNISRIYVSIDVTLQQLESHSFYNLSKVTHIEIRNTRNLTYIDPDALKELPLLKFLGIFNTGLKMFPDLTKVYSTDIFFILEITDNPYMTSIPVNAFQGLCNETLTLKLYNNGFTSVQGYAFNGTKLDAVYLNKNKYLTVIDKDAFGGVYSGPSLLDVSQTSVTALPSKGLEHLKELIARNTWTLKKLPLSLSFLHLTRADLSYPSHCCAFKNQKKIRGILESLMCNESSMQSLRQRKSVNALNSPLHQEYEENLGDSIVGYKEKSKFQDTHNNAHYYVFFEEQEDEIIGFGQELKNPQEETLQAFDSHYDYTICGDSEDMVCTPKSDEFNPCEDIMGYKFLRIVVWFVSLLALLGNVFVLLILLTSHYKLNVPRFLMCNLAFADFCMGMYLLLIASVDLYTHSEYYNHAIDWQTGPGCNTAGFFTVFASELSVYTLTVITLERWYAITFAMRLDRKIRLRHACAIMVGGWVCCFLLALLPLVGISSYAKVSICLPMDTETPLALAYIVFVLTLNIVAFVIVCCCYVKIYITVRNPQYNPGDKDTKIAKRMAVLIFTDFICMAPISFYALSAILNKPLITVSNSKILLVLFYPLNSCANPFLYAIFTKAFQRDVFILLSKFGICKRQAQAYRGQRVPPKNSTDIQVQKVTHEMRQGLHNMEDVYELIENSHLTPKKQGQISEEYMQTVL

COc1ccc2nc(NC(=O)Nc3ccccc3)sc2c1
active: Potency [2] 19 µM | Potency [7] 5.35 µM | Potency [10] 26.8 µM | Potency [12] 6.01 µM | Potency [15] 4.25 µM
inactive: Potency [1] | Potency [3] | outcome [4] | Potency [5] | Potency [6] | Potency [8] | Potency [9] | outcome [11] | Potency [13] | Potency [14]

FC(F)(F)C(Cl)(Cl)Cl
inactive: Potency [1] | Potency [2] | Potency [3] | outcome [4] | Potency [5] | Potency [6] | Potency [7] | Potency [8] | Potency [9] | Potency [10] | Potency [16] | outcome [11] | max response [12] 6.41% | Potency [17] | Potency [13] | Potency [14] | Potency [18] | Potency [15]

Oc1ccccc1F
inactive: Potency [1] | Potency [2] | Potency [3] | outcome [4] | Potency [5] | Potency [6] | Potency [7] | Potency [8] | Potency [16] | outcome [11] | max response [12] 16.1% | Potency [17] | Potency [13] | Potency [14] | Potency [18] | Potency [15]

O=Cc1ccc(F)c(Br)c1
inactive: Potency [1] | Potency [2] | Potency [3] | outcome [4] | Potency [5] | Potency [6] | Potency [7] | Potency [8] | Potency [9] | Potency [10] | Potency [16] | outcome [11] | max response [12] 3.83% | Potency [17] | Potency [13] | Potency [14] | Potency [18] | Potency [15]

CCC1(C)NC(=O)NC1=O (stereo unspecified)
inactive: Potency [1] | Potency [2] | Potency [3] | outcome [4] | Potency [5] | Potency [6] | Potency [7] | Potency [9] | Potency [10] | Potency [16] | outcome [11] | max response [12] -2.11% | Potency [17] | Potency [14]

COC(=O)N[C@H](C(=O)N[C@@H](Cc1ccccc1)[C@@H](O)CN(Cc1ccc(-c2ccccn2)cc1)NC(=O)[C@@H](NC(=O)OC)C(C)(C)C)C(C)(C)C
active: Potency [3] 24.7 µM
inactive: Potency [1] | Potency [2] | outcome [4] | Potency [5] | Potency [6] | Potency [7] | Potency [8] | Potency [10] | Potency [16] | max response [12] -6.22% | Potency [17] | Potency [14]

N#Cc1ccc(C(c2ccc(C#N)cc2)n2cncn2)cc1
inactive: Potency [1] | Potency [2] | Potency [3] | outcome [4] | Potency [5] | Potency [6] | Potency [7] | Potency [8] | Potency [9] | Potency [10] | Potency [16] | outcome [11] | max response [12] -0.518% | Potency [17] | Potency [13] | Potency [14] | Potency [18] | Potency [15]

CCCCCCC
inactive: Potency [1] | Potency [2] | Potency [3] | outcome [4] | Potency [5] | Potency [6] | Potency [7] | Potency [8] | Potency [9] | Potency [10] | Potency [16] | outcome [11] | max response [12] -15.1% | Potency [17] | Potency [13] | Potency [14] | Potency [18] | Potency [15]

O=C(O)[C@@H]1CSCN1
inactive: Potency [1] | Potency [2] | Potency [3] | outcome [4] | Potency [5] | Potency [6] | Potency [7] | Potency [8] | Potency [9] | Potency [10] | Potency [16] | outcome [11] | max response [12] 2.01% | Potency [17] | Potency [13] | Potency [14] | Potency [18] | Potency [15]

CCOc1ccccc1N
inactive: Potency [1] | Potency [2] | Potency [3] | outcome [4] | activity change, positive = activation [20] -59% | Potency [6] | Potency [8] | Potency [16] | outcome [11] | Potency [17] | Potency [13] | Potency [14] | Potency [18] | Potency [15]
active: Potency [5] 44.7 µM | Potency [19] 12.1 µM

CN(CC1(C)CCCO1)S(=O)(=O)c1ccc(Cl)c(S(N)(=O)=O)c1 (stereo unspecified)
inactive: Potency [1] | Potency [2] | Potency [3] | outcome [4] | Potency [5] | Potency [6] | Potency [7] | Potency [8] | Potency [10] | Potency [16] | outcome [11] | max response [12] 2.08% | Potency [17] | Potency [13] | Potency [14] | Potency [18] | Potency [15]

CCOc1ccc(OCC)c(Cl)c1
inactive: Potency [1] | Potency [2] | Potency [3] | Potency [5] | Potency [19] | activity change, positive = activation [20] 4.33% | Potency [6] | Potency [7] | Potency [9] | Potency [16] | outcome [11] | max response [12] 5.94% | Potency [17] | Potency [13] | Potency [14] | Potency [18] | Potency [15]

C[C@]12CCC(=O)C=C1CC[C@@H]1[C@@H]2CC[C@@]2(C)[C@H]1CC[C@]2(O)C(=O)CO
inactive: Potency [1] | Potency [2] | Potency [3] | Potency [5] | activity change, positive = activation [20] -16% [at 42.5 µM] | Potency [6] | Potency [7] | Potency [8] | Potency [10] | Potency [16] | outcome [11] | Potency [17] | Potency [13] | Potency [14] | Potency [18] | Potency [15]

C=C(C)C(=O)OCCOP(=O)(O)O
inactive: Potency [1] | Potency [2] | Potency [3] | Potency [5] | Potency [6] | Potency [7] | Potency [8] | Potency [9] | Potency [10] | Potency [16] | outcome [11] | max response [12] 13.8% | Potency [17] | Potency [13] | Potency [14] | Potency [18] | Potency [15]
